Hits are enriched below; roughly 0.9% of the tested compounds scored in any of these assays.
HIV TAR-Tat: HIV-1 TAR-Tat binding disruption | AID 1259389 | z-score (concentration not given with the values) | hit rate 0.6% among 100,000 | HIV-1 TAR RNA, Tat peptide displacement FRET; hits give high values; active means z-score of 3 or more in at least 2 runs
CDC25B CDK2 inh: human CDC25B-CDK2/CyclinA binding inhibition. P30305+P24941. HTRF CDC25B-CDK2/CyclinA binding, anti-His/anti-Flag; hits give high values. AID 1259370. z-score (concentration not given with the values). hit rate 0.72% among 94,000; in the data active means z-score above about 3.2
* marks the source's active call; other numbers are inactive results; nt = no result given.

SMILES | HIV TAR-Tat | CDC25B CDK2 inh
CCC(=O)N1c2ccc(C)cc2C(=C2SC(C(=O)OC)=C(C(=O)OC)S2)C(=S)C1(C)C | 1 | 0.15
Cc1cccc(N2CSC3=C(C#N)C(c4ccccc4)CC(=O)N3C2)c1 (stereo not given) | -1.1 | 5.2*
COc1ccc(C2C=C(C(=O)O)Nc3nnnn32)cc1O (stereo not given) | 1.7 | nt
COc1cccc(C(=O)Nc2n[nH]c3ccccc23)c1 | nt | 5.2*
O=C(COCc1cc(-c2cccs2)on1)Nc1ccccc1Br | 10* | nt
N/C(=N\O)c1c(-c2ccccc2)cc(-c2ccc(F)cc2)[nH]c1=O | nt | 11*
Cn1c(=O)c2sccc2n2c(CCCC(=O)NCC3CCCO3)nnc12 (stereo not given) | -1.3 | nt
O=C(Nc1ncc(Cc2ccc(Cl)cc2)s1)c1cc2ccccc2c(=O)s1 | 0.82 | -1.2
CCn1cc(C(=O)N2CCc3ccccc3C2)c(=O)c2cc(S(=O)(=O)N3CCC(C)CC3)ccc21 | 0.58 | 15*
CCc1ccc(C2CC(=O)Nc3cc4c(cc32)OCCO4)cc1 (stereo not given) | 0.55 | 4.4*
O=C(C1=Cc2ccccc2OC=C1)N1CCOCC1 | -1 | -0.09
O=C(Nc1ccc(S(=O)(=O)Nc2ncccn2)cc1)c1nn(-c2ccccc2)ccc1=O | 0.19 | -1.1
Cc1ccc(/C=C/c2nn3c(-c4ccco4)nnc3s2)cc1 | -1.3 | -1.8
CC(C)Nc1cc(N2CCCCC2)c2noc3c2c1C(=O)c1ccccc1-3 | 0.79 | -1.2
Cc1ccc(-c2csc3c2ncn2c(=O)n(CC(=O)Nc4ccc(C(C)C)cc4)nc32)cc1 | -1 | nt
Cc1ccc(Nc2nc(-c3ccc(O)cc3)cs2)nc1 | 1.9 | -1.6
COc1ccc(-c2cc3c4c(C)n(Cc5ccccc5)c(C)c4c(C)nn3c2)cc1 | -0.42 | -1.8
COC(=O)c1sc2ccc(N)cc2c1OC | -2.8 | 5.4*
O=c1cc(-c2ccc(O)c(O)c2)oc2cc(O)c([C@@H]3O[C@H](CO)[C@@H](O)[C@H](O)[C@H]3O)c(O)c12 | 26* | nt
COc1ccc(C2=Nc3cccnc3NC(=O)C2)cc1 | -5 | 16*
COc1ccc(C2CC(=O)N3CN(c4ccc(CCO)cc4)CSC3=C2C#N)cc1 (stereo not given) | 0.63 | 6*
COc1cccc2c1Oc1ncccc1NC2 | 0.72 | 8.6*
O=C(O)c1cc(-c2ccccc2)nc2n[nH]c(-c3ccccc3)c12 | 0.44 | nt
Cc1cc(C)c2nc(N3CCC(C(=O)NC4CC4)CC3)sc2c1 | -1.9 | -2.3
COC(=O)C1=C(C(=O)OC)SC(=C2C(=S)C(C)(C)Nc3ccccc32)S1 | 0.87 | 14*
SMILES | HIV TAR-Tat | CDC25B CDK2 inh
COc1ccc(CN2C(=O)c3ccncc3C2=O)cc1 | 1.9 | nt
Cc1nn(C(C)C(=O)N2CCN(c3ccccc3F)CC2)c(=O)c2c1sc1ccccc12 (stereo not given) | 1.8 | -0.51
COc1ccc(C2CC(=O)N3CN(C)CSC3=C2C#N)c(OC)c1 (stereo not given) | -1.3 | 5.2*
CSc1cccc(NC(=O)CSc2nc(-c3ccc4c(c3)OCO4)nc3cc(=O)[nH]n23)c1 | 22* | nt
C=CCOc1c(Cl)cc(CNc2ccc3[nH]c(=O)[nH]c3c2)cc1OC | 1.6 | -0.61
CC(O)c1nc2ccccc2[nH]1 (stereo not given) | nt | -0.4
COc1cc(C)c2c(c1C=O)Oc1c(c(C)c(O)c3c1C(O)OC3=O)OC2=O (stereo not given) | 0.93 | nt
NC(N)=NS(=O)(=O)c1ccc(N/C=C\C(=O)c2ccc(F)cc2)cc1 | nt | -1.6
CCOC(=O)C1=C(C(=O)OCC)SC(=C2C(=S)C(C)(C)Nc3ccc(C)cc32)S1 | 1.2 | 19*
CSc1ccc(C2C3=C(Nc4c2c(=O)[nH]c(=O)n4C)c2ccccc2C3=O)cc1 (stereo not given) | 7.4* | -3
O=C(CSc1nc(-c2ccccc2)nc2cc(=O)[nH]n12)Nc1ccc(F)c(Cl)c1 | 0.45 | nt
CCN(CC)CCNC(=O)Cn1nc(C)n2c(cc3cc(C)ccc32)c1=O | 3.4 | -2
CCC1=NN(c2ccccc2)C(=O)C1 | -0.73 | 10*
CN(C(=O)Cn1ncc2c([nH]c3ccccc32)c1=O)c1ccccc1F | 2.1 | nt
CCOC(=O)c1sc(=S)n(-c2ccc(OC)cc2)c1N | 1.1 | 17*
CCOC(=O)N1CCc2c(sc(N)c2C#N)C1 | nt | 5.7*
O=C1CCCc2oc3c(cc(NS(=O)(=O)c4cccc([N+](=O)[O-])c4)c4ccccc43)c21 | nt | -0.92
CCc1nn2c(=O)cc(CSc3nc(-c4ccccc4Cl)nc4cc(=O)[nH]n34)nc2s1 | 0.12 | nt
Cc1cn2c(=O)cc(CSc3ccccc3NC(=O)C(C)Oc3ccccc3)nc2s1 (stereo not given) | -0.67 | nt
CCC(C)N(CCNS(=O)(=O)c1ccc2c(c1)NC(=O)CCS2)Cc1cccs1 (stereo not given) | 0.63 | nt
O=C(NCc1csc(-c2ccccc2)n1)[C@H]1CSCN1C(=O)c1cccc(Br)c1 | 3.4 | nt
O=C(Nc1ccc2c(c1)OCCO2)C1CCN(S(=O)(=O)c2ccc3[nH]c(=O)ccc3c2)CC1 | 1.2 | nt
COc1cc(OC)c(C2Nc3cccc4cccc(c34)N2)c(OC)c1 | 2.6 | -3
O=C(Nc1cnc2ccccc2c1)c1ccco1 | 0.67 | nt
O=c1cc(CSc2nc3ccccc3s2)[nH]c2[nH]n(-c3ccccc3)c(=O)c12 | 6.2* | 2.4
SMILES | HIV TAR-Tat | CDC25B CDK2 inh
Cc1ccc(OCc2cc(=O)n3nc(C)sc3n2)c(C)c1 | -0.78 | -1.7
Cn1c(=O)c2c(SCC(=O)N3CCCCCC3)nc(-c3cccs3)nc2n(C)c1=O | nt | 0.27
CN(C)CCNc1cc(N2CCCCC2)c2noc3c2c1C(=O)c1ccccc1-3 | 17* | 6.2*
O=C(Nc1ccc2c(c1)OCCO2)c1cc2c(s1)-c1ccccc1SC2 | 0.09 | -0.22
N#Cc1nc(/C=C/c2cccs2)oc1N1CCC(Cc2ccccc2)CC1 | -1.1 | 0
Cc1ccc(Oc2nc3ccccc3n3c(C)nnc23)cc1C | nt | 0.64
Cc1oc2c(O)c(O)ccc2c(=O)c1-c1ccccc1 | nt | -5
Cc1nc2nc(-c3ccccc3)nn2c(Sc2ccc(N)cc2)c1C | 3 | nt
Cc1cc(C)n(-c2nc3c(c(=O)n2CC(=O)NC(C)(C)C)CCCC3)n1 | 1.3 | nt
O=c1cc(-c2ccc(O)cc2)oc2cc(O)cc(O)c12 | 3.4 | 0.12
COc1ccc(S(=O)(=O)OCC(F)([N+](=O)[O-])[N+](=O)[O-])cc1Br | nt | 4.2*
C[C@H](Cc1ccc(O)c(O)c1)[C@@H](C)Cc1ccc(O)c(O)c1 | nt | -0.68
Cn1c(C(=O)Nc2ccc(Oc3ccccc3)cc2)cc2c(=O)n3ccccc3nc21 | 1.2 | nt
CCC(O)c1nc2ccccc2n1CCOc1ccccc1Cl (stereo not given) | -0.72 | -0.74
c1ccc(CNc2nn3nnnc3c3ccccc23)nc1 | 1.1 | -2.2
O=C(CSc1nc2ccc(NC(=O)c3ccco3)cc2s1)Nc1nccs1 | 0.7 | 0.57
COc1ccc(N2CSC3=C(C#N)C(c4c(F)cccc4Cl)CC(=O)N3C2)cc1 (stereo not given) | -1.8 | 3.7*
COc1ccc(OC)c(C2=NOC(C(=O)NC(C)C)C2)c1 (stereo not given) | 0.12 | -0.01
O=C(NCc1ccc2c(c1)OCO2)Nc1ccc2snnc2c1 | nt | -2.3
O=C(c1ccc2c(c1)C(=O)c1ccccc1-2)c1ccccc1Br | nt | -1.4
C[C@](N)(Cc1ccc(O)c(O)c1)C(=O)O | 26* | 0.01
CCOc1ccc(S(=O)(=O)O)c(C)c1 | nt | -1.8
COC(=O)c1cnc(N(C)Cc2ccccc2)c2ccccc12 | 0.6 | nt

Compound activity deposited in PubChem BioAssay by Center for Chemical Genomics, University of Michigan.
